A number with no mark means an inactive call. Inconclusive results are not listed. A call without a number means that no potency is given here. Active and inactive are the calls of the source. Unless noted, the call rests on the fitted dose curve; in most records, active means well fitted curve in the direction sought with a large enough effect in the repeat runs; inconclusive means weak or mixed curves; inactive means no such curve, though single readings can be large; an effect the other way counts as inactive or inconclusive.
Tests used:
[1] = qHTS assay for small molecule agonists of the p53 signaling pathway (AID 651631; calls by dose curve; further: nearly all actives have a fitted effect of over 15% in size; further: potency means the concentration at half of the fitted maximal effect)
Outline: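 HCT-116 cells carrying a stable p53 response element–beta-lactamase reporter were plated, rested 5 h at 37 °C, then exposed to compound in DMSO for 16 h at 37 °C; reporter activity was read as FRET substrate fluorescence after 2 h at room temperature.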

[2] = qHTS assay for small molecules that induce genotoxicity in human embryonic kidney cells expressing luciferase-tagged ATAD5 (AID 651632); further: nearly all actives have a fitted effect of over 15% in size; further: potency means the concentration at half of the fitted maximal effect
Outline: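 ATAD5-luc HEK293T, 2,000 cells/well; cpd or DMSO pin-transferred; 16 hr, 37C/5% CO2; Amplite 30 min RT; luminescence.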

[3] = qHTS assay for small molecule agonists of the p53 signaling pathway - cell viability (AID 651633; calls by dose curve; further: series mostly up to about 83 µM; nearly all actives have a fitted effect of over 30% in size)
Outline: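 p53RE-bla cells, seeded at 4,000 per well and rested 5 h at 37 C/5% CO2, received compounds in DMSO for 16 h at 37 C. CellTiter-Glo was then added, and luminescence was read after 30 min at room temperature to gauge cytotoxicity.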

[4] = qHTS assay for small molecule disruptors of the mitochondrial membrane potential - cell viability (AID 720634; calls by dose curve;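 further: human HepG2 liver cancer cells; series mostly up to about 83 µM; nearly all actives have a fitted effect of over 20% in size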)
Outline: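 Cells: HepG2, 2,000/well, attached overnight. Compound 1 hr, 37 C/5% CO2. +m-MPI dye, +CellTiter-Glo 30 min RT. Readout: luminescence (ATP).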

[5] = qHTS assay for small molecule disruptors of the mitochondrial membrane potential (AID 720635); further: potency means the concentration at half of the fitted maximal effect
Outline: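 HepG2 cells (2,000/well) attached overnight at 37C, then took compound for 1 hr at 37C, 5% CO2. Mito-MPS dye was added for 30 min; fluorescence was read at 490/535 nm (monomers) and 540/590 nm (aggregates).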

[6] = qHTS assay to test for compound auto fluorescence at 590 nm (red) in HepG2 cells (AID 720674)
Outline: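 Compound auto-fluorescence is scored relative to Rose Bengal sodium, measured at 540/590 nm in live HepG2 cultures after 1 hr compound contact (37 C, 5% CO2).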

[7] = qHTS assay to test for compound auto fluorescence at 535 nm (green) in HepG2 cells (AID 720675)
[8] = qHTS assay to test for compound auto fluorescence at 460 nm (blue) in HEK293 cells (AID 720678)
Outline: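 Blue read-out at excitation 405 nm and emission 460 nm follows overnight compound exposure of HEK293 cells at 37C in 5% CO2. Activity is given as auto fluorescence equivalency to triamterene.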

[9] = qHTS assay to test for compound auto fluorescence at 590 nm (red) in HEK293 cells (AID 720679)
Outline: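 Red channel, Ex/Em 540/590nm; signal expressed as equivalency to Rose Bengal sodium. HEK293, 2,000 cells/well, 10% dialyzed FBS; 23 nL compound pinned after 4-5 hr attachment; overnight 37C/5% CO2 before reading.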

[10] = qHTS assay to test for compound auto fluorescence at 535 nm (green) in HEK293 cells (AID 720680)
[11] = qHTS assay to test for compound auto fluorescence at 460 nm (blue) in HEK293 cell free culture (AID 720681)
Outline: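 Test compounds were pinned into cell-free culture medium (DMEM with 10% FBS) and fluorescence was read directly at Ex/Em 405/460 nm. Signals were expressed as fluorescence equivalents of triamterene, with DMSO vehicle as control.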

[12] = qHTS assay to test for compound auto fluorescence at 535 nm (green) in HEK293 cell free culture (AID 720682)
Outline: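 Read-out: 485/535 nm fluorescence intensity, calibrated against fluorescein. Medium only (DMEM + 10% FBS, no cells); test compound or DMSO vehicle added by pintool before plate reading.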

[13] = qHTS assay to test for compound auto fluorescence at 590 nm (red) in HEK293 cell free culture (AID 720683)
Outline: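 Tox21 10K library compounds were pinned into cell-free DMEM with 10% FBS and fluorescence was read at excitation 540 nm. Activity is expressed as Rose Bengal sodium equivalency.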

[14] = qHTS assay to test for compound auto fluorescence at 590 nm (red) in HepG2 cell free culture (AID 720684)
Outline: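 Measured in medium alone (MEM containing 10% FBS) following pintool addition of compound; emission at 590 nm with 540 nm excitation, referenced to Rose Bengal sodium.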

[15] = qHTS assay to test for compound auto fluorescence at 460 nm (blue) in HepG2 cell free culture (AID 720685)
Outline: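 Compound (23 nL) or DMSO pinned into cell-free MEM with 10% FBS; blue fluorescence read at 405/460 nm excitation/emission, expressed as auto-fluorescence equivalency to triamterene.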

[16] = qHTS assay to test for compound auto fluorescence at 535 nm (green) in HepG2 cell free culture (AID 720686)
[17] = qHTS assay to test for compound auto fluorescence at 460 nm (blue) in HepG2 cells (AID 720687)
Outline: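 Cells (2,000/well in MEM with 10% FBS) attached overnight at 37 C, then were exposed to compound or DMSO for 1 hr at 37 C, 5% CO2. Fluorescence read at Ex/Em 405/460 nm, expressed as triamterene-equivalent signal.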

[18] = target: Glucocorticoid receptor (Homo sapiens) (UniProt P04150); assay: qHTS assay to identify small molecule agonists of the glucocorticoid receptor (GR) signaling pathway (AID 720691; active means well fitted activation curve with a large enough effect in the signal ratio in the repeat runs, not every such curve was filed as active; the % refers to the signal ratio)
Glucocorticoid receptor (Homo sapiens), sequence (P04150 whole entry, looked up): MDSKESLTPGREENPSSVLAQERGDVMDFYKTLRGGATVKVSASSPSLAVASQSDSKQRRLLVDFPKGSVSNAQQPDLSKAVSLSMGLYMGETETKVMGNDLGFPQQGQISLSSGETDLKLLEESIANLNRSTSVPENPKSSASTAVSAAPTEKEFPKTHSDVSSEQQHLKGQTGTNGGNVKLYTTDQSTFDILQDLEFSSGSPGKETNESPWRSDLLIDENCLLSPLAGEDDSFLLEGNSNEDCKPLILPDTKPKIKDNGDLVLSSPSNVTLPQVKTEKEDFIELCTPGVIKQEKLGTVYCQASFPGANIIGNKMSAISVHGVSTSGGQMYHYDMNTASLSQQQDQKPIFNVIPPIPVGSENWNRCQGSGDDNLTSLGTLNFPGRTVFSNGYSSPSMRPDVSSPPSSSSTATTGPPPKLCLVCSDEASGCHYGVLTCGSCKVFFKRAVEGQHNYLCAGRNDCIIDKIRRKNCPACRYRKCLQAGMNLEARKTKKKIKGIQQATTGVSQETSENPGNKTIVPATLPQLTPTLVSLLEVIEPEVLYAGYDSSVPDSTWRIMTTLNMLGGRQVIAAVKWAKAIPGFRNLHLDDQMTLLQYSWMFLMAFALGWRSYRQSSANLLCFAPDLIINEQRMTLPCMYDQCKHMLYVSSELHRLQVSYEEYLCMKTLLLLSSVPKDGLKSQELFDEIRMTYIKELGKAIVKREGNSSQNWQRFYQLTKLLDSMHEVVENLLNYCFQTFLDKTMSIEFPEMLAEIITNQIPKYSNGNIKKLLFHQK
Outline: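 Fluorescence intensity from LiveBLAzer B/G FRET substrate (2 h, room temperature) reports beta-lactamase expression driven by the glucocorticoid response element in GR-bla HeLa cells after 18 h compound exposure at 37 C.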

[19] = target: Glucocorticoid receptor (Homo sapiens) (UniProt P04150); assay: qHTS assay to identify small molecule antagonists of the glucocorticoid receptor (GR) signaling pathway (AID 720692; active means well fitted inhibition curve with a large enough effect in the signal ratio in the repeat runs, not every such curve was filed as active; the % refers to the signal ratio)
Outline: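 HeLa GR-bla cells; cmpd + dex 5 nM final, 18 h 37 C; LiveBLAzer B/G FRET substrate 2 h RT; fluorescence intensity read. Antagonist mode, qHTS.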

In the case of `COC(=O)Nc1nc2ccc(C(=O)c3ccccc3)cc2[nH]1`, the Potency [1] is reported as 160 nM (active), the Potency [2] is reported as 3200 nM (active) and the Potency [3] is reported as “inactive”. The Potency [4] was “inactive”, the Potency [5] was 2270 nM (active) and the fluorescence, relative to Rose Bengal [6] was -0.678% [at 18.6 µM]. For the same compound, the fluorescence, % of fluorescein control [7] was 0.0492% [at 18.6 µM], the fluorescence, % of triamterene [8] was 0.0612% [at 18.6 µM] and the fluorescence, % of fluorescent control [9] was 0.41% [at 18.6 µM]. The fluorescence, % of fluorescein [10] was -0.035% [at 18.6 µM], the fluorescence, % of fluorescent control [11] was -0.0403% [at 18.6 µM] and the activity change [12] was -0.0263% [at 18.6 µM, stronger effect = higher value]. For the same compound, the fluorescence, % of fluorescent control [13] was 0.0057% [at 18.6 µM], the fluorescence, % of Rose Bengal [14] was 0.103% [at 18.6 µM] and the fluorescence, % of fluorescent control [15] was 0.0166% [at 18.6 µM]. The fluorescence, % of fluorescein control [16] was 0.0619% [at 18.6 µM], the fluorescence, % of fluorescent control [17] was 0.116% [at 18.6 µM] and the Potency [18] was “inactive”.
With `CCC(CC)C(C)CCOC(C)=O` (configuration not stated) the Potency [1] was “inactive”, the Potency [2] was “inactive” and the Potency [3] was “inactive”. For the same compound, the Potency [4] was “inactive”, the Potency [5] was “inactive” and the Potency [6] was “inactive”. For the same compound, the Potency [7] was “inactive”, the Potency [8] was “inactive” and the Potency [9] was “inactive”. The Potency [10] was “inactive”, the Potency [11] was “inactive” and the Potency [13] was “inactive”. For the same compound, the Potency [14] was “inactive”, the Potency [15] was “inactive” and the Potency [16] was “inactive”. The Potency [17] was “inactive”.
For `C=CC(C)(CCC=C(C)C)OC=O` (configuration not stated), the Potency [1] was “inactive”, the Potency [2] was “inactive” and the Potency [3] was “inactive”. The Potency [4] was “inactive”, the Potency [5] was “inactive” and the Potency [6] was “inactive”. For the same compound, the Potency [7] was “inactive”, the Potency [8] was “inactive” and the Potency [10] was “inactive”. The Potency [12] was “inactive”, the Potency [13] was “inactive” and the Potency [14] was “inactive”. The Potency [15] was “inactive”, the Potency [17] was “inactive” and the Potency [18] was “inactive”. The Potency [19] was “inactive”.
In the case of `CCO[Si](OCC)(OCC)OCC`, the Potency [1] is reported as “inactive”, the Potency [2] is reported as “inactive” and the Potency [3] is reported as “inactive”. The Potency [4] was “inactive”, the Potency [6] was “inactive” and the Potency [7] was “inactive”. For the same compound, the Potency [8] was “inactive”, the Potency [9] was “inactive” and the Potency [10] was “inactive”. For the same compound, the Potency [11] was “inactive”, the Potency [13] was “inactive” and the Potency [14] was “inactive”. For the same compound, the Potency [15] was “inactive”, the Potency [16] was “inactive” and the Potency [17] was “inactive”. The Potency [18] was “inactive” and the Potency [19] was “inactive”.
